These results are taken from PubChem BioAssay (NCATS).

Records with an inconclusive call do not appear. The source made the active and inactive calls. Calls come from the whole dose curve.
% is set by controls: 0 for no effect and ±100 for the full control effect; potency is the fitted concentration of half-maximal effect.

The test is described as follows: Cytotoxicity counterscreen for inhibitors of SARS-CoV-2 cell entry (AID 1645845). Note: nearly all actives have a fitted effect of over 50% in size. The settings on record: cell viability (SARS-CoV-2 entry assay cells); series mostly up to 57.1 µM; activity change, negative = cytotoxicity: at the top concentration. Summed up:
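After a 15 min room-temperature ATPLite 1step step, luminescence reflected ATP remaining in HEK293-ACE2 cells exposed to compound for 1 h plus 48 h at 37 C, with percent activity set by cell and no-cell controls.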
For orientation: The purpose of a counterscreen is to sort out artefacts and off-target activity.
Regarding `CCC1CCCCN1C(=O)n1ncc(C(O)(c2ccccc2)c2ccccc2)n1` (stereo not drawn), the Potency was 11.2 µM (active).

On to `CC(C)(CO)n1cc(C(=O)c2cncc(NC(=O)Cc3ccc(Cl)cn3)c2)c2cnc(N)nc21`, for which the outcome was inactive.

With `O=C(CCl)Nc1cccc(NC2=NS(=O)(=O)c3ccccc32)c1`, the outcome was inactive.

With `O=C(NOCCO)c1cc(CN2OCCCC2=O)c(F)c(F)c1Nc1ccc(I)cc1F`, the “activity change, negative = cytotoxicity” value was -9.84% (inactive).

Turning to `Cc1ccc2cc(-c3c(C)ccc(C(=O)c4c(-c5ccccc5)n(C)n(-c5ccccc5)c4=O)c3N)ccc2n1`, the “activity change, negative = cytotoxicity” value was -4.8% (inactive).

Take `CCc1ccc2nc(Nc3cc(Cc4ccccc4)nc(NC4CCC(O)CC4)n3)sc2c1` (stereo not drawn): the “activity change, negative = cytotoxicity” value was -27.5% (inactive).

In the case of `CC(C)NCCCn1c(Sc2cc(Cl)cc(Cl)c2)nc2c(N)ncnc21`, the call was inactive.

On to `CC(=NNC(=O)c1cccc(S(=O)(=O)N2CCOCC2)c1)c1cc(Cl)ccc1O`, for which the outcome was inactive.

`O=C(NCc1cccc(O)c1)Nc1nc(-c2ccncc2)cs1`: the “activity change, negative = cytotoxicity” value was -15.4% (inactive).

For `Cc1ccc(Nc2ncc3c(n2)N(C)C(=O)N(c2cc(NC(=O)c4cccc(C(F)(F)F)c4)ccc2C)C3)cn1`, the “activity change, negative = cytotoxicity” value is -20.3% (inactive).

Regarding `CCN1CCN(Cc2ccc(NC(=O)c3ccc(C)c(/C=C/c4cnc5[nH]ccc5c4OC)c3)cc2C(F)(F)F)CC1`, the Potency is 35.5 µM (active).

For the molecule `O=S(=O)(Nc1ccc(-c2cccnc2)c2cccnc12)c1cccc(C(F)(F)F)c1`, the Potency was 14.1 µM (active).

`CCn1nc(C2CCN(C(=O)CCO)CC2)nc1-c1cnc(N)c(-c2nnc(C(C)(C)C)o2)n1`: the “activity change, negative = cytotoxicity” value was -10.2% (inactive).

For the molecule `CN(C)c1cc(NC(=O)CNC(C)(C)C)c(O)c2c1C[C@H]1C[C@H]3[C@H](N(C)C)C(=O)C(C(N)=O)=C(O)[C@]3(O)C(=O)C1=C2O`, the “activity change, negative = cytotoxicity” value is -0.326% (inactive).

Regarding `COc1ccc2nc3n[nH]c(C)c3c(NCCOCCO)c2c1`, the “activity change, negative = cytotoxicity” value was -10.7% (inactive).

On to `CNc1nc(-c2ccc3c(N)n[nH]c3c2)cc(N2C[C@@H](C(=O)NC3CCCCC3)CC[C@H]2C)n1`, for which the “activity change, negative = cytotoxicity” value was 0.975% (inactive).

On to `O=C(O)/C(S)=C/c1ccc(I)cc1`, for which the “activity change, negative = cytotoxicity” value was 1.15% (inactive).

`CS(=O)(=O)c1ccc([C@@H](CC2CCCC2)C(=O)Nc2nccs2)cc1`: the “activity change, negative = cytotoxicity” value is -17.5% (inactive).

As to `Cn1ncnc1[C@H]1c2n[nH]c(=O)c3cc(F)cc(c23)N[C@@H]1c1ccc(F)cc1`, the “activity change, negative = cytotoxicity” value was -31.4% (inactive).

`Cn1cc(/C=C/C(=O)c2cccc(F)c2)cc1/C=C/C(=O)NO`: the molecule was called inactive.

Regarding `C[C@@H]1COCCN1c1cc(=O)n2c(n1)N(Cc1cncc(Cl)c1)[C@H](C(F)(F)F)CC2`, the “activity change, negative = cytotoxicity” value was 0.894% (inactive).

Regarding `CC(C)=CCC[C@](C)(O[C@@H]1O[C@H](CO[C@@H]2O[C@H](CO)[C@@H](O)[C@H](O)[C@H]2O)[C@@H](O)[C@H](O)[C@H]1O)[C@H]1CC[C@]2(C)[C@@H]1[C@H](O)C[C@@H]1[C@@]3(C)CC[C@H](O[C@@H]4O[C@H](CO)[C@@H](O)[C@H](O)[C@H]4O[C@@H]4O[C@H](CO)[C@@H](O)[C@H](O)[C@H]4O)C(C)(C)[C@@H]3CC[C@]12C`, the “outcome” value was “inactive [at 27.1 µM]”.

For `COCCOC(=O)N1CCN(S(=O)(=O)c2cc(F)c(Oc3ccc(Cl)cc3)c(F)c2)C(C(=O)NO)C1` (stereo not drawn), the Potency was 31.6 µM (active).

In the case of `Cc1c(NC(=O)OCC2COCCN2)cn2ncnc(Nc3ccc4c(cnn4Cc4cccc(F)c4)c3)c12` (stereo not drawn), the “activity change, negative = cytotoxicity” value is -19.4% (inactive).

On to `O=C(Nc1cccc(C(F)(F)F)c1)c1cccc2cc(Oc3cc(CO)ncn3)ccc12`, for which the molecule was classed as inactive.

Turning to `O=C(O)CCNc1cc(N2CCc3ccccc3CC2)nc(-c2cccnc2)n1`, the result was inactive.

In the case of `O=C(C1CC1)N1CC[C@@H](Cc2n[nH]c(=O)n2-c2ccc(-c3ccc4occc4c3)cc2)C1`, the Potency is 4.47 µM (active).

Turning to `CO[C@H]1C[C@@H]2CC[C@@H](C)[C@@](O)(O2)C(=O)C(=O)N2CCCC[C@H]2C(=O)O[C@H]([C@H](C)C[C@@H]2CC[C@@H](OCCO)[C@H](OC)C2)CC(=O)[C@H](C)/C=C(/C)[C@@H](O)[C@@H](OC)C(=O)[C@H](C)C[C@H](C)/C=C\C=CC=C1C`, the “activity change, negative = cytotoxicity” value was -0.862% (inactive).

With `CN1C(=O)N(c2cc(Cl)cc(Cl)c2)C(=O)[C@]12CN(Cc1cc(C(=O)O)cs1)C[C@H]2c1ccc(C#N)cc1`, the “activity change, negative = cytotoxicity” value was -2.41% (inactive).

In the case of `O=C(O)c1cnn(-c2nc3cc(OC(F)(F)F)c(Cl)cc3[nH]2)c1`, the “activity change, negative = cytotoxicity” value is 2.04% (inactive).

In the case of `CN1CCN(CCCNc2ncc(Cl)c(-c3cc4c(C(=O)NC5CC5)cccc4s3)n2)CC1`, the “activity change, negative = cytotoxicity” value is -3.18% (inactive).

For the molecule `COc1ccc(CNC(=O)c2cc(-c3cncc(Cl)c3)cnc2-c2ccccn2)nc1OC`, the call was inactive.

Consider `COc1cc(N2CCC(N(C)C)CC2)ccc1Nc1ncc(Cl)c(Nc2ccccc2P(C)(C)=O)n1`, for which the Potency was 15.8 µM (active).
